Results as given in PubChem BioAssay AID1159580 (chemical genetic matrix, 2015).
Among all 5,500 compounds or so, about 2,000 (36%) were called active. Inconclusive results (about 18%) are left out. Rule as the data show it: active = normalized growth mostly below about 0.91 (no sharp cut-off); inconclusive = no clear call, values can overlap the other calls; inactive = mostly above about 0.92. The list shows a part of the results.

Assay: chemical genetic growth profiling, strain panel (AID 1159580);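 also: tested at 20 µM; growth read once vehicle control cultures reached saturation at 30 °C; 1 = growth at the plate median or of vehicle wells; lower values mean less growth of the strain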
Details: S. cerevisiae deletion strains, growth OD

Measured: normalized growth

CCN1CCC[C@H]1CNC(=O)c1c(OC)ccc(I)c1O
inactive: locus YAL040C, strain CLN3, stronger effect = lower value 1.01 | locus YCL061C, strain MRC1 (second series), stronger effect = lower value 1 | locus YDR150W, strain NUM1, stronger effect = lower value 0.986 | locus YDR363W, strain ESC2, stronger effect = lower value 1.01 | locus YER002W, strain NOP16, stronger effect = lower value 0.996 | locus YGR229C, strain SMI1, stronger effect = lower value 0.92 | locus YJR075W, strain HOC1, stronger effect = lower value 0.984 | locus YMR307W, strain GAS1, stronger effect = lower value 1 | locus YNL175C, strain NOP13, stronger effect = lower value 1 | locus YNL197C, strain WHI3, stronger effect = lower value 1.02 | locus YNL224C, strain SQS1, stronger effect = lower value 1.01 | locus YNL322C, strain KRE1, stronger effect = lower value 0.996 | locus YOR083W, strain WHI5 (second series), stronger effect = lower value 0.974 | locus YPL055C, strain LGE1, stronger effect = lower value 0.972 | locus YPL241C, strain CIN2, stronger effect = lower value 0.998
